Laboratory results from the supplement of paper PMC9262897, “Low-cost anti-mycobacterial drug discovery using engineered E. coli” (Nature Communications, 2022).
Where a name gives a salt, the structure may show the parent alone. ± gives the standard deviation of the averaged measurements.

What was measured:
Test in all cases: growth (OD600 after 10 h); higher = more growth (less inhibition)
[1] = tested on: E. coli TESEC Alr+ wild-type control; settings: compound 0.1 mM; raw OD600 reference: median of DMSO wells 0.241, cell-free background 0.041
Method: (§1)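 TESEC Mtb Alr E. coli, or the Alr+ wild-type control, in 384-well plates with Prestwick library compounds at 0.1 mM and 1% DMSO, across arabinose induction levels of 1E3 to 1E7 nM. Growth is read as OD600 after 10 h at 37 °C in triplicate biological replicates.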

E. coli TESEC Mtb Alr [2] = settings: compound 0.1 mM
Method: as §1

E. coli TESEC Mtb Asd = settings: compound 0.1 mM
Method: (§2)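 TESEC E. coli strains in which the native enzyme is deleted and replaced by arabinose-inducible Mtb Asd, DapB, CysH or TrpD, each grown in its selective medium. Strains were screened against the Prestwick library at 0.1 mM and 1% DMSO in 384-well format at low and high arabinose induction. Growth is read as OD600 after 10 h in triplicate.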

E. coli TESEC Mtb DapB = settings: compound 0.1 mM
Method: as §2

[3] = tested on: E. coli TESEC Alr+ wild-type control; settings: compound 0.1 mM; raw OD600 reference: median of DMSO wells 0.49, cell-free background 0.052
Method: (§3)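 TESEC Mtb Alr E. coli (ΔaraC ΔtolC ΔentC Δalr ΔdadX, arabinose-inducible Mtb Alr) or the Alr+ wild-type control strain, grown in defined M9-fructose medium without D-alanine in 96-well plates with Prestwick library compounds at 0.1 mM and 1% DMSO. Low Alr induction is 0.1 µM arabinose and high induction is 10 mM arabinose.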

E. coli TESEC Mtb Alr [4] = settings: compound 0.1 mM; remark: listed apart in the source
Method: as §3

[5] = arabinose 1000 nM, raw OD600 reference: median of DMSO wells 0.294, cell-free background 0.041
[6] = arabinose 10000 nM, raw OD600 reference: median of DMSO wells 0.264, cell-free background 0.041
[7] = arabinose 100000 nM, raw OD600 reference: median of DMSO wells 0.201, cell-free background 0.041
[8] = arabinose 1000000 nM, raw OD600 reference: median of DMSO wells 0.193, cell-free background 0.041
[9] = arabinose 10000000 nM, raw OD600 reference: median of DMSO wells 0.146, cell-free background 0.041
[10] = arabinose induction (level): High, raw OD600 reference: median of DMSO wells 0.331, cell-free background 0.041
[11] = arabinose induction (level): Low, raw OD600 reference: median of DMSO wells 0.417, cell-free background 0.041
[12] = arabinose induction (level): High, raw OD600 reference: median of DMSO wells […], cell-free background 0.041
[13] = arabinose induction (level): Low, raw OD600 reference: median of DMSO wells 0.227, cell-free background 0.041
[14] = arabinose 100 nM, raw OD600 reference: median of DMSO wells 0.413, cell-free background 0.052
[15] = arabinose 10000000 nM, raw OD600 reference: median of DMSO wells […], cell-free background 0.052

Compound | growth [1] | growth (E. coli TESEC Mtb Alr [2]; [5]) | growth (E. coli TESEC Mtb Alr [2]; [6]) | growth (E. coli TESEC Mtb Alr [2]; [7]) | growth (E. coli TESEC Mtb Alr [2]; [8]) | growth (E. coli TESEC Mtb Alr [2]; [9]) | growth (E. coli TESEC Mtb Asd; [10]) | growth (E. coli TESEC Mtb Asd; [11]) | growth (E. coli TESEC Mtb DapB; [12]) | growth (E. coli TESEC Mtb DapB; [13]) | growth [3] | growth (E. coli TESEC Mtb Alr [4]; [14]) | growth (E. coli TESEC Mtb Alr [4]; [15])
CC(=O)Oc1cc(C(C)C)c(OCCN(C)C)cc1C [Moxisylyte hydrochoride] | 0.219 ± 0.0037 | 0.245 ± 0.055 | 0.273 ± 0.0074 | 0.179 ± 0.017 | 0.155 ± 0.003 | 0.14 ± 0.00075 | 0.297 ± 0.046 | 0.441 ± 0.041 | 0.171 ± 0.0028 | 0.247 ± 0.053 | 0.533 ± 0.029 | 0.41 ± 0.0064 | 0.242 ± 0.13
CCOC(=O)Nc1ccc2c(c1)N(C(=O)CCN1CCOCC1)c1ccccc1S2 [Moricizine hydrochloride] | 0.157 ± 0.0017 | 0.202 ± 0.0069 | 0.222 ± 0.0081 | 0.196 ± 0.012 | 0.1097 ± 0.00081 | 0.14 ± 0.0063 | 0.175 ± 0.018 | 0.228 ± 0.083 | 0.168 ± 0.0088 | 0.199 ± 0.022 | 0.354 ± 0.0077 | 0.3937 ± 0.0035 | 0.258 ± 0.022
Cc1c(O)c(=O)n(-c2ccccc2)n1C [Antipyrine, 4-hydroxy] | 0.2468 ± 0.00085 | 0.289 ± 0.012 | 0.252 ± 0.0096 | 0.211 ± 0.0099 | 0.182 ± 0.004 | 0.154 ± 0.0051 | 0.338 ± 0.034 | 0.375 ± 0.01 | 0.184 ± 0.01 | 0.206 ± 0.032 | 0.507 ± 0.069 | 0.405 ± 0.0081 | 0.37 ± 0.033
CCCCCCC[N+](CC)(CC)CCCCc1ccc(Cl)cc1 [Clofilium tosylate] | 0.03993 ± 0.00025 | 0.03923 ± 5.8e-05 | 0.039 ± 0.00017 | 0.03977 ± 0.00021 | 0.03863 ± 0.00025 | 0.0398 ± 0.00026 | 0.0468 ± 0.00026 | 0.0474 ± 0.00051 | 0.0462 ± 0.00046 | 0.0478 ± 0.0034 |  | 0.0551 ± 0.0018 | 0.05213 ± 0.0004
Nc1c(Br)cc(Br)cc1CN[C@H]1CC[C@H](O)CC1 [Ambroxol hydrochloride] | 0.202 ± 0.0077 | 0.256 ± 0.014 | 0.283 ± 0.0086 | 0.18 ± 0.031 | 0.1617 ± 0.0016 | 0.149 ± 0.0085 | 0.168 ± 0.021 | 0.318 ± 0.06 | 0.204 ± 0.015 | 0.221 ± 0.029 |  | 0.406 ± 0.0096 | 0.312 ± 0.015
COC1=C(OC)C(=O)C(CCCCCCCCCCO)=C(C)C1=O [Idebenone] | 0.0426 ± 0.0005 | 0.0428 ± 0.0023 | 0.0413 ± 0.00026 | 0.0466 ± 0.0041 | 0.04233 ± 0.0004 | 0.0482 ± 0.0015 | 0.0516 ± 0.0016 | 0.0501 ± 0.0007 | 0.0884 ± 0.057 | 0.066 ± 0.0091 |  | 0.139 ± 0.087 | 0.0513 ± 0.001
NNCCc1ccccc1 [Phenelzine sulfate] | 0.221 ± 0.0075 | 0.285 ± 0.015 | 0.261 ± 0.0056 | 0.187 ± 0.0033 | 0.0977 ± 0.0084 | 0.135 ± 0.0098 | 0.389 ± 0.044 | 0.4 ± 0.024 | 0.191 ± 0.012 | 0.249 ± 0.056 | 0.399 ± 0.017 | 0.0532 ± 0.007 | 0.0708 ± 0.0023
Cc1ccnc(NS(=O)(=O)c2ccc(N)cc2)n1 [Sulfamerazine] | 0.245 ± 0.0069 | 0.293 ± 0.013 | 0.229 ± 0.0029 | 0.211 ± 0.0032 | 0.154 ± 0.0069 | 0.133 ± 0.004 | 0.437 ± 0.023 | 0.4484 ± 0.0033 | 0.21 ± 0.0031 | 0.228 ± 0.018 |  | 0.42 ± 0.0052 | 0.334 ± 0.0087
